Laboratory results reported in PubChem BioAssay (Tox21).
Inconclusive results are not listed. Activity calls are given as the source filed them. Unless noted, calls come from the whole dose curve. Non-standard residues stand in square brackets, D forms with d. Residues, ends and D or L forms follow the SMILES beside them. *: point of attachment. Sta = CC(C)C[C@H](N)[C@@H](O)CC(=O)O; Isovaleryl = CC(C)CC(=O)*

How the values were obtained:
[1] = qHTS assay to identify small molecule antagonists of the estrogen related receptor signaling pathway with the pleiotropic PPARgamma coactivator (PGC) from Tox21 10K library - cell viability counter screen (AID 1224840; active = well fitted cell-killing curve with a large enough effect in the repeat runs, not every such curve was filed as active; note: nearly all actives have a fitted effect of over 40% in size)
How it was run: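 Cell viability is measured by CellTiter-Fluor fluorescence in PGC/ERR cells that receive compounds after a 6-hour attachment period and are then incubated 17.5 hours at 37 C.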

[2] = target: Thyrotropin receptor (Homo sapiens) (UniProt P16473); assay: qHTS assay to identify small molecule agonists of the thyroid stimulating hormone receptor (TSHR) signaling pathway (AID 1224843); note: nearly all actives have a fitted effect of over 45% in size; note: potency is the fitted concentration of half-maximal effect
Sequence of Thyrotropin receptor (Homo sapiens) (P16473 whole entry, looked up): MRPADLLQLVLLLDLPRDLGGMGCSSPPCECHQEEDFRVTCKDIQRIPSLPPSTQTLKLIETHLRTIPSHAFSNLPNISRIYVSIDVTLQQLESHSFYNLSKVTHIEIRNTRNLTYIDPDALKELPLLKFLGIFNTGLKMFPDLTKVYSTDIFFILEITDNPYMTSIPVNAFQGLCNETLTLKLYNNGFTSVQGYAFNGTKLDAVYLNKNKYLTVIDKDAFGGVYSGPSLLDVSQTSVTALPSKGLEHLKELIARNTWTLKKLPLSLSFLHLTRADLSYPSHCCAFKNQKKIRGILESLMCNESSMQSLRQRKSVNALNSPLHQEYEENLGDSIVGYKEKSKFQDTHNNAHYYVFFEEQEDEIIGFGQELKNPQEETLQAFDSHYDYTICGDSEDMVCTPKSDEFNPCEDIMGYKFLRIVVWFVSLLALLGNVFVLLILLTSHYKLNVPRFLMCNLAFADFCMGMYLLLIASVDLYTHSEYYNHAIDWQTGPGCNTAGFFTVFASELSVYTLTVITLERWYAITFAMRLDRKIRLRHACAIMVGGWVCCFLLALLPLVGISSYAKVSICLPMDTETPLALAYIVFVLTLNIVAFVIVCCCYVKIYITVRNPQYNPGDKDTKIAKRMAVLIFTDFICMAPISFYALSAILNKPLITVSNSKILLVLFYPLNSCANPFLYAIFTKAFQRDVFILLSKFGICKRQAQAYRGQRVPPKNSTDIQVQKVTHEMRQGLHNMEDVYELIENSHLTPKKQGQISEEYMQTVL
How it was run: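 A cell-based cAMP HTRF format was run in TSHR-transfected HEK293 cells, 800 per well. Treatment: 30 min, room temperature. Detection: 1 h with labelled cAMP and anti-cAMP cryptate. Concentration-response over 15 points, three replicates.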

[3] = qHTS assay to identify small molecule agonists of the hypoxia (HIF-1) signaling pathway - cell viability counter screen (AID 1224844); note: nearly all actives have a fitted effect of over 50% in size
How it was run: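 Viability counter screen: HRE-bla ME-180 cells plated 5 hrs before compound addition, treated 17 hrs at 37C and 5% CO2, then CellTiter-Glo added after the FRET reporter read; luminescence after 30 min.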

[4] = qHTS assay to identify small molecule agonists of H2AX (AID 1224845; active = well fitted activation curve with a large enough effect in the signal ratio in the repeat runs, not every such curve was filed as active; the % refers to the signal ratio)
How it was run: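 Phospho-H2AX Ser139 measured by HTRF (ex 320 nm; em 665 and 620 nm) after 24 hr antibody incubation. Compounds, 15 concentrations, 0.76% DMSO, were applied to CHO-K1 cells for 3hr at 37C before lysis.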

[5] = qHTS assay to identify small molecule agonists of H2AX - cell viability counter screen (AID 1224847); note: top concentration of the series differs between compounds; nearly all actives have a fitted effect of over 30% in size
How it was run: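 Read-out: CellTiter-Glo luminescence, 30 min RT. Cells: wild-type CHO-K1, 1000/well, 10% FBS, plated overnight at 37C. Treatment: 15 concentrations, 3 hr, 37C, 0.76% DMSO.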

[6] = qHTS assay to identify small molecule agonists of the hypoxia (HIF-1) signaling pathway (AID 1224846; active = well fitted activation curve with a large enough effect in the signal ratio in the repeat runs, not every such curve was filed as active; the % refers to the signal ratio)
How it was run: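 Agonist mode reporter screen. ME-180 cells stably expressing bla under HRE control received test compounds in DMSO for 17 hrs (37C, 5% CO2), and beta-lactamase activity was then detected with the CCF4-AM FRET substrate.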
% is set by controls: 0 for no effect and ±100 for the full control effect.

CCN(CC)CC
inactive: outcome [1] | Potency [2] | outcome [3] | outcome [4] | outcome [5]

CC1(C)S[C@@H]2[C@H](NC(=O)Cc3ccccc3)C(=O)N2[C@H]1C(=O)O (tested in a mixture with another compound)
inactive: outcome [1] | Potency [2] | outcome [3] | outcome [4] | outcome [5]

CCCC(=O)CC
inactive: outcome [1] | Potency [2] | outcome [3] | outcome [4] | outcome [5]

Cc1cccc(N)n1
inactive: outcome [1] | Potency [2] | outcome [3] | outcome [4] | outcome [5]

CCCOc1ccc(C(=O)OCCN(CC)CC)cc1N
inactive: outcome [1] | Potency [2] | outcome [3] | outcome [4] | outcome [5]

CCCCS
inactive: outcome [1] | Potency [2] | outcome [3] | outcome [4] | outcome [5]

Cc1ccc(S(=O)(=O)NC(=O)NN2CC3CCCC3C2)cc1 (stereo not given)
inactive: outcome [1] | Potency [2] | outcome [3] | outcome [4] | outcome [5]

C[C@@H]1CC[C@@]2(OC1)O[C@H]1C[C@H]3[C@@H]4CC[C@H]5C[C@@H](O)CC[C@]5(C)[C@H]4CC(=O)[C@]3(C)[C@H]1[C@@H]2C
inactive: viability change, negative = cytotoxic [1] -2.49% [at 8.39 µM] | activation [2] -5.02% [at 8.39 µM] | activity change, negative = cytotoxicity [3] 3.36% [at 6.97 µM] | activation (H2AX phosphorylation) [4] 0.205% [at 14 µM] | activity change, negative = cytotoxicity [5] -1.3% [at 14 µM]

CC(O)CCCCn1c(=O)c2c(ncn2C)n(C)c1=O (stereo not given)
inactive: outcome [1] | Potency [2] | outcome [3] | outcome [4] | outcome [6] | outcome [5]

CC(C)C(C)C
inactive: outcome [1] | Potency [2] | outcome [3] | outcome [4] | outcome [6] | outcome [5]

O=C(O)/C=C(\CC(=O)O)C(=O)O
inactive: outcome [1] | Potency [2] | outcome [3] | outcome [4] | outcome [5]

c1coc(Cn2cccc2)c1
inactive: outcome [1] | Potency [2] | outcome [3] | outcome [4] | outcome [5]

N#CC1(N)CCCCC1
inactive: outcome [1] | Potency [2] | outcome [3] | outcome [4] | outcome [5]

CC(C)CC(=O)N[C@H](C(=O)N[C@H](C(=O)N[C@@H](CC(C)C)[C@@H](O)CC(=O)N[C@@H](C)C(=O)N[C@@H](CC(C)C)[C@@H](O)CC(=O)O)C(C)C)C(C)C (Isovaleryl-VV[Sta]A[Sta]-OH)
inactive: outcome [1] | Potency [2] | outcome [3] | outcome [4] | outcome [5]

C/C=C(\C)C=O
inactive: outcome [1] | Potency [2] | outcome [3] | outcome [4] | outcome [5]

CC(=O)c1ccc(O)c(C(N)=O)c1
inactive: outcome [1] | Potency [2] | outcome [3] | outcome [4] | outcome [5]

COc1ccccc1N1CCN(CC(O)COc2cc(OC)c(OC)c(OC)c2)CC1 (stereo not given)
inactive: outcome [1] | Potency [2] | outcome [3] | outcome [4] | outcome [5]

NS(=O)(=O)c1cc2c(cc1C(F)(F)F)NCNS2(=O)=O
inactive: outcome [1] | Potency [2] | outcome [3] | outcome [4] | outcome [5]

Clc1ccc2c(c1)Nc1ccccc1S2
inactive: outcome [1] | Potency [2] | outcome [3] | outcome [6] | outcome [5]

COc1cc(NS(=O)(=O)c2ccc(N)cc2)ncn1
inactive: outcome [1] | Potency [2] | outcome [3] | outcome [4] | outcome [5]

CC(C)(C)OC(=O)c1ccccc1C(=O)O
inactive: outcome [1] | Potency [2] | outcome [3] | outcome [4] | outcome [6] | outcome [5]

C[C@@H]1CCC[C@H](C)N1CCCC(O)(c1ccccc1)c1ccccn1 (stereo not given in full)
inactive: outcome [1] | Potency [2] | outcome [3] | outcome [4] | outcome [5]

CC12CCCC=C1C(=O)OC2=O (stereo not given)
inactive: outcome [1] | Potency [2] | outcome [3] | outcome [4] | outcome [6] | outcome [5]

CCCCc1ccc(Cl)cc1
inactive: outcome [1] | Potency [2] | outcome [3] | outcome [4] | outcome [6] | outcome [5]

CCCCCCCCCCCCCCCC/C=C/C1CC(=O)OC1=O (stereo not given)
inactive: outcome [1] | Potency [2] | outcome [3] | outcome [4] | outcome [6] | outcome [5]

CC(=O)/C=C/C=C1/C2CCC(C2)C1(C)C (stereo not given)
active: Potency [2] 18.8 µM
inactive: outcome [1] | outcome [3] | outcome [4] | outcome [6] | outcome [5]

CCCCCCCOC(C)=O
inactive: outcome [1] | Potency [2] | outcome [3] | outcome [4] | outcome [5]

COCCCOc1cc(C[C@@H](C[C@H](N)[C@@H](O)C[C@H](C(=O)NCC(C)(C)C(N)=O)C(C)C)C(C)C)ccc1OC
inactive: outcome [1] | Potency [2] | outcome [3] | outcome [4] | outcome [5]

N#Cc1cc(NC(=O)C(=O)O)c(Cl)c(NC(=O)C(=O)O)c1
inactive: outcome [1] | Potency [2] | outcome [3] | outcome [4] | outcome [6] | outcome [5]

C=C(C)C(=O)OCCCC
inactive: outcome [1] | Potency [2] | outcome [3] | outcome [4] | outcome [6] | outcome [5]

CCOCCOCCOC(C)=O
inactive: outcome [1] | Potency [2] | outcome [3] | outcome [4] | outcome [6] | outcome [5]

CNCCc1ccccn1
inactive: outcome [1] | Potency [2] | outcome [3] | outcome [4] | outcome [5]
